Reference: the supplement of paper PMC6555819

Key:
Assay in all cases: PBM binding z-score (relative to random genomic background probes); higher = stronger binding; sequences stand for … in GC…GCGATTGACAGCGTAGAATGAAGG
[1] = system: RARb homodimer (NR concentration 270 nM)
Procedure, shortened: (§1)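 Custom Agilent 4×180K protein-binding microarrays carried double-stranded probes, each with a 34-nt variable region. These regions held direct-repeat seeds, single-nucleotide variants, half-site ablations and random human genomic background sequences. Ligand-free nuclear receptor dimers were incubated on the arrays for 1 h, antibodies against each partner (one per run) detected binding, and scanned fluorescence was regression-normalized. Binding z-scores take the random background probes as reference.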

[2] = system: RARg:RXRa (NR concentration 270 nM, RXRa partner concentration 90 nM)
Procedure, shortened: as §1

[3] = system: RARg homodimer (NR concentration 270 nM)
Procedure, shortened: as §1

[4] = system: RXRa DBDmut IVT, anti-RXR (DBD mutation: RXRa K156A/R161A, NR concentration 90 nM)
Procedure, shortened: as §1

[5] = system: RXRa homodimer (NR concentration 180 nM)
Procedure, shortened: as §1

[6] = system: THRa:RXRa (NR concentration 90 nM, RXRa partner concentration 90 nM)
Procedure, shortened: as §1

[7] = system: THRa homodimer (NR concentration 90 nM)
Procedure, shortened: as §1

[8] = system: VDR homodimer (NR concentration 270 nM)
Procedure, shortened: as §1

Sequence	PBM binding z-score [1]	PBM binding z-score [2]	PBM binding z-score [3]	PBM binding z-score [4]	PBM binding z-score [5]	PBM binding z-score [6]	PBM binding z-score [7]	PBM binding z-score [8]
ATATGTAGGTTAGCTGGGGTCAGTCAGACTAGGC	3.61	3.36	2.88	0.894	3.64	5.02	2.36	2.29
AGAATGAGGTTAAGATCAGGGAAACAGAATACAT	0.9	2.17	1.52	0.973	2.58	2.67	0.768	0.379
ACTATTAGTTGATTTAGGGCAACCGATACGACGC	0.736	0.306	0.883	1.2	0.356	1.52	0.806	0.367
CCTACTGGGCCATTCTGAGGTCATTGATCATATG	3.32	3.38	1.96	1.23	2.4	4.22	4.5	3.8
CCGCGGAGGACAACAGGAGGTCAGAGCTGCCAGA	3.47	3.63	3.65	0.503	1.98	2.83	1.18	1.55
TCTATTAGTTGATTAGGGCCACCGAAACAGCGGA	0.67	0.31	0.582	1.19	0.411	1.09	0.613	0.435
CGAACTAGGTCAAAACAGGACAGTGAAGGATGAT	2.27	3.48	3.77	1.49	2.25	4.13	0.485	0.573
TCTTGTAGATCAAAGGTTAAGCAAGCCGAAGCCT	1.9	1.98	0.759	0.824	3.56	1.51	-0.503	-0.138
